Data published in paper PMC11006913.
Positions count from the first letter of the chain named.

Key:
Test in all cases: PBM; 200 nM protein, PBS
Settings in all cases: dsDNA, one strand shown
HOXA4 [1] = target: HOXA4 (Homo sapiens, UniProt Q00056 201-287, W262R)
VENTX = target: T1, VENTX (Homo sapiens, UniProt O95231 78-163)
T1 sequence: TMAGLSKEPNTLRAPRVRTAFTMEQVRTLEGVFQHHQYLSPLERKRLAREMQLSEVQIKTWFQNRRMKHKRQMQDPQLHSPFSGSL

HOXA7 [2] = target: HOXA7 (Homo sapiens, UniProt P31268 116-202)
HOXA4 [3] = target: HOXA4 (Homo sapiens, UniProt Q00056 201-287)
VAX1 = VAX1 (Homo sapiens, UniProt Q5SQQ9 86-172)
HOXA2 [4] = target: HOXA2 (Homo sapiens, UniProt O43364 129-215, Y150S)
HOXA7 [5] = target: HOXA7 (Homo sapiens, UniProt P31268 116-202, W177C)
HOXA2 [6] = target: HOXA2 (Homo sapiens, UniProt O43364 129-215)
HOXB6 = HOXB6 (Homo sapiens, UniProt P17509 132-218)
HOXB9 [7] = target: HOXB9 (Homo sapiens, UniProt P17482 171-250, T197M)
PAX4 [8] = target: T2, PAX4 (Homo sapiens, UniProt O43316 9-242)
T2 sequence: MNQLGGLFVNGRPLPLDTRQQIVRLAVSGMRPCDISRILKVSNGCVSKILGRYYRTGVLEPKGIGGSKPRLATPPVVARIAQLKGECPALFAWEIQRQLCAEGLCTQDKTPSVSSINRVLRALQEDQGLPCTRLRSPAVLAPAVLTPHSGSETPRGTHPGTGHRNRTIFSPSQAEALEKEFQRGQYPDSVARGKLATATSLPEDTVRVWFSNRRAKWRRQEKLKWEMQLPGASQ

HOXC10 [9] = target: HOXC10 (Homo sapiens, UniProt Q9NYD6 254-340, K271E)
PAX4 [10] = target: T3, PAX4 (Homo sapiens, UniProt O43316 9-242, R227W)
T3 sequence: T2 sequence with R219W

HOXC10 [11] = target: HOXC10 (Homo sapiens, UniProt Q9NYD6 254-340)
HOXB9 [12] = target: HOXB9 (Homo sapiens, UniProt P17482 171-250)
HOXB9 [13] = target: HOXB9 (Homo sapiens, UniProt P17482 171-250, R186Q)
HOXB9 (Homo sapiens, UniProt P17482 171-250, R186Q), sequence (P17482 171-250 R186Q): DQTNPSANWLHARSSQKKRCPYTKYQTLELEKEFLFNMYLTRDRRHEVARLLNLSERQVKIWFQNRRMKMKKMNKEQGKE

HOXA2 (Homo sapiens, UniProt O43364 129-215, Y150S), sequence (O43364 129-215 Y150S): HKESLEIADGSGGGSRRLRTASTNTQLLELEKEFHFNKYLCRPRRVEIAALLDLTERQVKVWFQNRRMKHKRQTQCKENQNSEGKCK
HOXA7 (Homo sapiens, UniProt P31268 116-202), sequence (P31268 116-202): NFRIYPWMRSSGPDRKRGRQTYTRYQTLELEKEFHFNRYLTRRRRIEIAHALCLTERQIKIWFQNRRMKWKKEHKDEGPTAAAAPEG
HOXA7 (Homo sapiens, UniProt P31268 116-202, W177C), sequence (P31268 116-202 W177C): as the sequence (P31268 116-202) above, with W62C counted along it
HOXA2 (Homo sapiens, UniProt O43364 129-215), sequence (O43364 129-215): as the sequence (O43364 129-215 Y150S) above, with S22Y counted along it
HOXA4 (Homo sapiens, UniProt Q00056 201-287, W262R), sequence (Q00056 201-287 W262R): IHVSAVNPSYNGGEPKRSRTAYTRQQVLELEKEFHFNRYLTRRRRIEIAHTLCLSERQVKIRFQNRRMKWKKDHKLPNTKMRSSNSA
HOXA4 (Homo sapiens, UniProt Q00056 201-287), sequence (Q00056 201-287): as the sequence (Q00056 201-287 W262R) above, with R62W counted along it
HOXB6, sequence (P17509 132-218): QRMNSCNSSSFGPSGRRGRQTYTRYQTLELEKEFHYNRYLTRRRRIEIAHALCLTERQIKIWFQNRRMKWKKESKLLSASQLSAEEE
HOXB9 (Homo sapiens, UniProt P17482 171-250, T197M), sequence (P17482 171-250 T197M): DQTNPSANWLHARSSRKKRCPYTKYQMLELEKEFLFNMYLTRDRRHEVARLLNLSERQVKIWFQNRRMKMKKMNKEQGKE
HOXC10 (Homo sapiens, UniProt Q9NYD6 254-340, K271E), sequence (Q9NYD6 254-340 K271E): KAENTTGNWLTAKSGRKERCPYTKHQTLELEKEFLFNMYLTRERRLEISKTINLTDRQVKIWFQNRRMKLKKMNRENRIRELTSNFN
VAX1, sequence (Q5SQQ9 86-172): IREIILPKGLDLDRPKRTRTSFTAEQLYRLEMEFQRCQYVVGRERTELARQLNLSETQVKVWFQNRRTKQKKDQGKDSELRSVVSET
HOXC10 (Homo sapiens, UniProt Q9NYD6 254-340), sequence (Q9NYD6 254-340): as the sequence (Q9NYD6 254-340 K271E) above, with E18K counted along it
HOXB9 (Homo sapiens, UniProt P17482 171-250), sequence (P17482 171-250): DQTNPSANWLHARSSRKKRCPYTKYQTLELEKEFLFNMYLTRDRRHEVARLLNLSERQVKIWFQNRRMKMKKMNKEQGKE

Sequence: CAATTAAG
- binding signal (HOXA4 [1]): 10.6 upbm affinity estimate (log intensity, higher = more binding, comparable within an allelic series)
- binding signal (VENTX): 12.5 upbm affinity estimate (log intensity, higher = more binding, comparable within an allelic series)
- binding signal (HOXA7 [2]): 11.5 upbm affinity estimate (log intensity, higher = more binding, comparable within an allelic series)
- binding signal (HOXA4 [3]): 13.8 upbm affinity estimate (log intensity, higher = more binding, comparable within an allelic series)
- binding signal (VAX1): 13 upbm affinity estimate (log intensity, higher = more binding, comparable within an allelic series)
- binding signal (HOXA2 [4]): 10.7 upbm affinity estimate (log intensity, higher = more binding, comparable within an allelic series)
- binding signal (HOXA7 [5]): 8.83 upbm affinity estimate (log intensity, higher = more binding, comparable within an allelic series)
- binding signal (HOXA2 [6]): 12.2 upbm affinity estimate (log intensity, higher = more binding, comparable within an allelic series)
- binding signal (HOXB6): 11.8 upbm affinity estimate (log intensity, higher = more binding, comparable within an allelic series)

Sequence: CTAATTAC
- binding signal (HOXB9 [7]): 10.1 upbm affinity estimate (log intensity, higher = more binding, comparable within an allelic series)
- binding signal (HOXA4 [1]): 10.8 upbm affinity estimate (log intensity, higher = more binding, comparable within an allelic series)
- binding signal (VENTX): 13.2 upbm affinity estimate (log intensity, higher = more binding, comparable within an allelic series)
- binding signal (HOXA7 [2]): 11.9 upbm affinity estimate (log intensity, higher = more binding, comparable within an allelic series)
- binding signal (PAX4 [8]): 12.5 upbm affinity estimate (log intensity, higher = more binding, comparable within an allelic series)
- binding signal (HOXA4 [3]): 14.2 upbm affinity estimate (log intensity, higher = more binding, comparable within an allelic series)
- binding signal (HOXC10 [9]): 12 upbm affinity estimate (log intensity, higher = more binding, comparable within an allelic series)
- binding signal (VAX1): 14 upbm affinity estimate (log intensity, higher = more binding, comparable within an allelic series)
- binding signal (PAX4 [10]): 11.1 upbm affinity estimate (log intensity, higher = more binding, comparable within an allelic series)
- binding signal (HOXA2 [4]): 10.9 upbm affinity estimate (log intensity, higher = more binding, comparable within an allelic series)
- binding signal (HOXA7 [5]): 8.84 upbm affinity estimate (log intensity, higher = more binding, comparable within an allelic series)
- binding signal (HOXA2 [6]): 13.4 upbm affinity estimate (log intensity, higher = more binding, comparable within an allelic series)
- binding signal (HOXB6): 12.3 upbm affinity estimate (log intensity, higher = more binding, comparable within an allelic series)

Sequence: ATAATTAG
- binding signal (HOXB9 [7]): 10.2 upbm affinity estimate (log intensity, higher = more binding, comparable within an allelic series)
- binding signal (HOXA4 [1]): 10.9 upbm affinity estimate (log intensity, higher = more binding, comparable within an allelic series)
- binding signal (VENTX): 12.9 upbm affinity estimate (log intensity, higher = more binding, comparable within an allelic series)
- binding signal (HOXA7 [2]): 11.8 upbm affinity estimate (log intensity, higher = more binding, comparable within an allelic series)
- binding signal (PAX4 [8]): 12.7 upbm affinity estimate (log intensity, higher = more binding, comparable within an allelic series)
- binding signal (HOXA4 [3]): 14.2 upbm affinity estimate (log intensity, higher = more binding, comparable within an allelic series)
- binding signal (HOXC10 [9]): 11.8 upbm affinity estimate (log intensity, higher = more binding, comparable within an allelic series)
- binding signal (VAX1): 13.8 upbm affinity estimate (log intensity, higher = more binding, comparable within an allelic series)
- binding signal (PAX4 [10]): 11.3 upbm affinity estimate (log intensity, higher = more binding, comparable within an allelic series)
- binding signal (HOXA2 [4]): 11 upbm affinity estimate (log intensity, higher = more binding, comparable within an allelic series)
- binding signal (HOXA7 [5]): 9.08 upbm affinity estimate (log intensity, higher = more binding, comparable within an allelic series)
- binding signal (HOXA2 [6]): 13.1 upbm affinity estimate (log intensity, higher = more binding, comparable within an allelic series)
- binding signal (HOXB6): 12.2 upbm affinity estimate (log intensity, higher = more binding, comparable within an allelic series)

Sequence: CCCCGGCG
- binding signal (HOXA4 [1]): 9.68 upbm affinity estimate (log intensity, higher = more binding, comparable within an allelic series)
- binding signal (HOXC10 [11]): 9.87 upbm affinity estimate (log intensity, higher = more binding, comparable within an allelic series)
- binding signal (HOXA4 [3]): 9.89 upbm affinity estimate (log intensity, higher = more binding, comparable within an allelic series)
- binding signal (HOXC10 [9]): 10 upbm affinity estimate (log intensity, higher = more binding, comparable within an allelic series)
- binding signal (HOXB6): 9 upbm affinity estimate (log intensity, higher = more binding, comparable within an allelic series)

Sequence: ACCAATTA
- binding signal (HOXB9 [7]): 9.73 upbm affinity estimate (log intensity, higher = more binding, comparable within an allelic series)
- binding signal (VENTX): 12.8 upbm affinity estimate (log intensity, higher = more binding, comparable within an allelic series)
- binding signal (HOXA7 [2]): 11.2 upbm affinity estimate (log intensity, higher = more binding, comparable within an allelic series)
- binding signal (PAX4 [8]): 12.2 upbm affinity estimate (log intensity, higher = more binding, comparable within an allelic series)
- binding signal (HOXB9 [12]): 11.1 upbm affinity estimate (log intensity, higher = more binding, comparable within an allelic series)
- binding signal (VAX1): 12.8 upbm affinity estimate (log intensity, higher = more binding, comparable within an allelic series)
- binding signal (HOXB9 [13]): 10.9 upbm affinity estimate (log intensity, higher = more binding, comparable within an allelic series)
- binding signal (PAX4 [10]): 10.8 upbm affinity estimate (log intensity, higher = more binding, comparable within an allelic series)
- binding signal (HOXA2 [4]): 10.9 upbm affinity estimate (log intensity, higher = more binding, comparable within an allelic series)
- binding signal (HOXA7 [5]): 8.84 upbm affinity estimate (log intensity, higher = more binding, comparable within an allelic series)
- binding signal (HOXA2 [6]): 12.1 upbm affinity estimate (log intensity, higher = more binding, comparable within an allelic series)
- binding signal (HOXB6): 11.7 upbm affinity estimate (log intensity, higher = more binding, comparable within an allelic series)

Sequence: TAATTGCA
- binding signal (HOXB9 [7]): 10.2 upbm affinity estimate (log intensity, higher = more binding, comparable within an allelic series)
- binding signal (HOXA7 [2]): 11.6 upbm affinity estimate (log intensity, higher = more binding, comparable within an allelic series)
- binding signal (HOXC10 [9]): 11.8 upbm affinity estimate (log intensity, higher = more binding, comparable within an allelic series)
- binding signal (HOXA2 [4]): 11 upbm affinity estimate (log intensity, higher = more binding, comparable within an allelic series)
- binding signal (HOXA7 [5]): 8.79 upbm affinity estimate (log intensity, higher = more binding, comparable within an allelic series)
- binding signal (HOXA2 [6]): 12.3 upbm affinity estimate (log intensity, higher = more binding, comparable within an allelic series)
- binding signal (HOXB6): 12.1 upbm affinity estimate (log intensity, higher = more binding, comparable within an allelic series)
